PubChem BioAssay AID1159580 (chemical genetic matrix, 2015)
Hit rate of the full screen: of about 5,500 compounds, about 2,000 (36%) were called active. Inconclusive results (about 18%) are left out. Rule as the data show it: active = normalized growth mostly below about 0.91 (no sharp cut-off); inconclusive = no clear call, values can overlap the other calls; inactive = mostly above about 0.92. The list shows a part of the results.

Assay: chemical genetic growth profiling, strain panel (AID 1159580);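 also: tested at 20 µM; growth read once vehicle control cultures reached saturation at 30 °C; 1 = growth at the plate median or of vehicle wells; lower values mean less growth of the strain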
Details: growth OD

Measured: normalized growth

C[N+]1(C)C2CC(OC(=O)[C@@H](CO)c3ccccc3)CC1C1OC12 (stereo partly drawn)
inactive: S. cerevisiae deletion strains, locus YJR066W, strain TOR1, stronger effect = lower value 0.976 | S. cerevisiae deletion strains, locus YJR075W, strain HOC1, stronger effect = lower value 1.01 | S. cerevisiae deletion strains, locus YKL009W, strain mrt4, stronger effect = lower value 1 | S. cerevisiae deletion strains, locus YKL068W, stronger effect = lower value 1 | S. cerevisiae deletion strains, locus YKL085W, strain MDH1 (second series), stronger effect = lower value 1.01 | S. cerevisiae deletion strains, locus YKL085W, strain MDH1, stronger effect = lower value 1.01 | S. cerevisiae deletion strains, locus YKL160W, strain elf1, stronger effect = lower value 0.955 | S. cerevisiae deletion strains, locus YKL190W, strain CNB1, stronger effect = lower value 1.03 | S. cerevisiae deletion strains, locus YKR001C, strain vps1, stronger effect = lower value 1.02 | S. cerevisiae deletion strains, locus YKR026C, strain gcn3, stronger effect = lower value 0.984 | S. cerevisiae deletion strains, locus YKR091W, strain srl3, stronger effect = lower value 0.968 | S. cerevisiae deletion strains, locus YLL001W, strain dnm1, stronger effect = lower value 0.933 | S. cerevisiae deletion strains, locus YLL026W, stronger effect = lower value 0.985 | S. cerevisiae deletion strains, locus YLL041C, strain sdh2, stronger effect = lower value 0.984 | S. cerevisiae deletion strains, locus YLR027C, strain aat2, stronger effect = lower value 0.982 | S. cerevisiae deletion strains, locus YLR039C, strain RIC1, stronger effect = lower value 1.02 | S. cerevisiae deletion strains, locus YLR058C, strain SHM2, stronger effect = lower value 1.02 | S. cerevisiae deletion strains, locus YLR102C, strain apc9, stronger effect = lower value 1.02 | S. cerevisiae deletion strains, locus YLR113W, strain HOG1, stronger effect = lower value 1 | S. cerevisiae deletion strains, locus YLR221C, strain rsa3, stronger effect = lower value 0.91 | S. cerevisiae deletion strains, locus YLR258W, strain gsy2, stronger effect = lower value 0.969 | S. cerevisiae deletion strains, locus YLR262C, strain YPT6 (second series), stronger effect = lower value 0.973 | S. cerevisiae deletion strains, locus YLR262C, strain YPT6, stronger effect = lower value 1.06 | S. cerevisiae deletion strains, locus YLR268W, strain sec22, stronger effect = lower value 1.03 | S. cerevisiae deletion strains, locus YLR320W, strain mms22, stronger effect = lower value 0.94 | S. cerevisiae deletion strains, locus YLR330W, strain CHS5, stronger effect = lower value 1.02 | S. cerevisiae deletion strains, locus YLR342W, strain FKS1 (second series), stronger effect = lower value 1.03 | S. cerevisiae deletion strains, locus YLR342W, strain FKS1, stronger effect = lower value 0.962 | S. cerevisiae deletion strains, locus YLR357W, strain rsc2, stronger effect = lower value 0.979 | S. cerevisiae deletion strains, locus YLR370C, strain arc18, stronger effect = lower value 0.948 | S. cerevisiae deletion strains, locus YLR371W, strain rom2, stronger effect = lower value 1 | S. cerevisiae deletion strains, locus YLR384C, strain iki3, stronger effect = lower value 0.97 | S. cerevisiae deletion strains, locus YLR418C, strain cdc73, stronger effect = lower value 1.05 | S. cerevisiae deletion strains, locus YML016C, strain PPZ1, stronger effect = lower value 1.01 | S. cerevisiae deletion strains, locus YML032C, strain rad52, stronger effect = lower value 1.01 | S. cerevisiae deletion strains, locus YML124C, strain tub3, stronger effect = lower value 1.03 | S. cerevisiae deletion strains, locus YMR058W, strain fet3, stronger effect = lower value 0.973 | S. cerevisiae deletion strains, locus YMR078C, strain ctf18, stronger effect = lower value 1.02 | S. cerevisiae deletion strains, locus YMR125W, strain sto1, stronger effect = lower value 0.962 | S. cerevisiae deletion strains, locus YMR129W, stronger effect = lower value 0.982 | S. cerevisiae deletion strains, locus YMR205C, strain PFK2, stronger effect = lower value 0.956 | S. cerevisiae deletion strains, locus YMR223W, strain ubp8, stronger effect = lower value 1.05 | S. cerevisiae deletion strains, locus YMR231W, strain pep5, stronger effect = lower value 0.989 | S. cerevisiae deletion strains, locus YMR307W, strain GAS1, stronger effect = lower value 1.05 | S. cerevisiae deletion strains, locus YNL067W, strain RPL9B, stronger effect = lower value 1.02 | S. cerevisiae deletion strains, locus YNL071W, strain lat1, stronger effect = lower value 0.978 | S. cerevisiae deletion strains, locus YNL183C, strain NPR1, stronger effect = lower value 0.957 | S. cerevisiae deletion strains, locus YNL209W, strain ssb2, stronger effect = lower value 0.959 | S. cerevisiae deletion strains, locus YNL233W, strain BNI4, stronger effect = lower value 1.01 | S. cerevisiae deletion strains, locus YNL248C, strain rpa49, stronger effect = lower value 0.971 | S. cerevisiae deletion strains, locus YNL250W, strain rad50, stronger effect = lower value 1.02 | S. cerevisiae deletion strains, locus YNL271C, strain bni1, stronger effect = lower value 1.01 | S. cerevisiae deletion strains, locus YNL298W, strain CLA4, stronger effect = lower value 1.02 | S. cerevisiae deletion strains, locus YNL307C, strain MCK1, stronger effect = lower value 1.02 | S. cerevisiae deletion strains, locus YNL322C, strain KRE1 (second series), stronger effect = lower value 0.936 | S. cerevisiae deletion strains, locus YNR049C, strain mso1, stronger effect = lower value 0.964 | S. cerevisiae deletion strains, locus YNR052C, strain pop2, stronger effect = lower value 1.02 | S. cerevisiae deletion strains, locus YOL012C, strain htz1 1.54 | S. cerevisiae deletion strains, locus YOL147C, strain pex11, stronger effect = lower value 1.03 | S. cerevisiae deletion strains, locus YOR001W, strain rrp6, stronger effect = lower value 1.04 | S. cerevisiae deletion strains, locus YOR061W, strain CKA2, stronger effect = lower value 1.01 | S. cerevisiae deletion strains, locus YOR069W, strain VPS5, stronger effect = lower value 1.01 | S. cerevisiae deletion strains, locus YOR070C, strain gyp1, stronger effect = lower value 0.99 | S. cerevisiae deletion strains, locus YOR080W, strain dia2, stronger effect = lower value 0.952 | S. cerevisiae deletion strains, locus YOR083W, strain WHI5, stronger effect = lower value 0.962 | S. cerevisiae deletion strains, locus YOR106W, strain vam3, stronger effect = lower value 0.933 | S. cerevisiae deletion strains, locus YOR136W, strain idh2, stronger effect = lower value 1.02 | S. cerevisiae deletion strains, locus YOR144C, strain elg1, stronger effect = lower value 1.01 | S. cerevisiae deletion strains, locus YOR184W, strain ser1, stronger effect = lower value 1.03 | S. cerevisiae deletion strains, locus YOR231W, strain MKK1, stronger effect = lower value 0.998 | S. cerevisiae deletion strains, locus YOR265W, strain rbl2, stronger effect = lower value 0.965 | S. cerevisiae deletion strains, locus YOR270C, strain vph1, stronger effect = lower value 0.935 | S. cerevisiae deletion strains, locus YOR316C, strain cot1, stronger effect = lower value 1.02 | S. cerevisiae deletion strains, locus YPL051W, strain arl3, stronger effect = lower value 0.988 | S. cerevisiae deletion strains, locus YPL055C, strain LGE1, stronger effect = lower value 1.05 | S. cerevisiae deletion strains, locus YPL078C, strain atp4, stronger effect = lower value 0.956 | S. cerevisiae deletion strains, locus YPL106C, strain sse1, stronger effect = lower value 0.94 | S. cerevisiae deletion strains, locus YPL240C, strain hsp82, stronger effect = lower value 0.978 | S. cerevisiae deletion strains, locus YPL241C, strain CIN2, stronger effect = lower value 1.01 | S. cerevisiae deletion strains, locus YPL256C, strain CLN2, stronger effect = lower value 1.05 | S. cerevisiae deletion strains, locus YPR119W, strain clb2, stronger effect = lower value 1.01 | S. cerevisiae deletion strains, locus YPR141C, strain kar3, stronger effect = lower value 1.01 | S. cerevisiae deletion strains, locus YPR163C, strain tif3, stronger effect = lower value 1.03 | S. cerevisiae deletion strains, locus YPR167C, strain met16, stronger effect = lower value 1.03 | S. cerevisiae deletion strains, strain wtn01, stronger effect = lower value 1.02 | S. cerevisiae strains, strain wild type, stronger effect = lower value 1.03
active: S. cerevisiae deletion strains, locus YML120C, strain ndi1, stronger effect = lower value 0.903 | S. cerevisiae deletion strains, locus YOR290C, strain snf2, stronger effect = lower value 0.865
